From PubChem BioAssay
Compounds with a hit are over-represented: about 1.1% of the library has one in this group of screens.
NPSR antagonist: qHTS Assay for Antagonists of the Neuropeptide S Receptor: cAMP Signal Transduction; Potency, µM (highest dose often 38.3 µM), without a hit: top-dose activity change, negative = inhibition, usual class: inhibitors; Q6W5P4; AID 1461, 2008; CHO-NPSR cells, cAMP TR-FRET, antagonist mode; 220,000 tested, 1% active; further: on the % scale 0 is the no-effect control and ±100 the full control effect; nearly all actives have a fitted effect of over 50% in size
Target sequence (Q6W5P4 whole entry, looked up): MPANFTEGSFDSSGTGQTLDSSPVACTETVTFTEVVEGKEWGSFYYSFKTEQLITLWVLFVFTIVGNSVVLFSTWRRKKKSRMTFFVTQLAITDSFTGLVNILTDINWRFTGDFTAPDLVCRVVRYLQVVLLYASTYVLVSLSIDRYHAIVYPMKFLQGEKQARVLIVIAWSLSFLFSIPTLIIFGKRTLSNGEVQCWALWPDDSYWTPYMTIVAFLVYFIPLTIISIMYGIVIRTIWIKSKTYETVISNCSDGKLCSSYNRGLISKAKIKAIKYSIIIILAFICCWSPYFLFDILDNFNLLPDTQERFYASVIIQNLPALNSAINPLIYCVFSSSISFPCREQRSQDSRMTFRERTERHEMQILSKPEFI
HTT cytoprotect: qHTS Multiplex Assay to Identify Dual Action Probes in a Cell Model of Huntington: Cytoprotection (ATP) | PC12 HTT-Q103 induced, cytoprotection, ATP luminescence, 40 h | Potency, µM (highest dose often 56.4 µM), inactives show cytoprotection (ATP increase), usual class: activators | 230,000 tested, 0.14% active; further: % of control where 0% means no effect; nearly all actives have a fitted effect of over 45% in size
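PC12 cells with ecdysone-inducible HTT exon 1 Q103-GFP, induced with 100 nM tebufenozide and co-treated with library compounds in a dose series (1536-well, 1500 cells/well). Cytoprotection read as ATP content by ATPlite luminescence.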
AT treatment: qHTS Assay for Identifying a Potential Treatment of Ataxia-Telangiectasia; F2112 A-T fibroblasts, KAP-1 phosphorylation AlphaLISA; neocarzinostatin DNA damage 30 min before lysis; Potency, µM (highest dose often 57.5 µM), inactives show top-dose activation, hits mostly activators; 320,000 tested, 0.19% active; AID 485349, 2010; further: % of control where 0% means no effect; nearly all actives have a fitted effect of over 45% in size
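ATM-like activity read as KAP-1 phosphorylation via AlphaLISA donor/acceptor antibody pairs after lysis and 6 hr at 25C. Cells were ATM-null patient fibroblasts (F2112, hTERT), dosed 60 min, then exposed to the DSB inducer NCS for 30 min.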
mIDH1 inhibitor: qHTS for Inhibitors of mutant isocitrate dehydrogenase 1 (IDH1): qHTS; IDH1-R132H enzyme, NADPH consumption, diaphorase/resazurin fluorescence; Isocitrate dehydrogenase [NADP] cytoplasmic (Homo sapiens), O75874; Potency, µM (series often up to 76.6 µM), inactives show top-dose activity change, negative = inhibition, hits mostly inhibitors; 390,000 tested, 0.093% active; further: on the % scale 0 is the no-effect control and ±100 the full control effect; nearly all actives have a fitted effect of over 65% in size
Target sequence (O75874 whole entry R132H, stated change not applied): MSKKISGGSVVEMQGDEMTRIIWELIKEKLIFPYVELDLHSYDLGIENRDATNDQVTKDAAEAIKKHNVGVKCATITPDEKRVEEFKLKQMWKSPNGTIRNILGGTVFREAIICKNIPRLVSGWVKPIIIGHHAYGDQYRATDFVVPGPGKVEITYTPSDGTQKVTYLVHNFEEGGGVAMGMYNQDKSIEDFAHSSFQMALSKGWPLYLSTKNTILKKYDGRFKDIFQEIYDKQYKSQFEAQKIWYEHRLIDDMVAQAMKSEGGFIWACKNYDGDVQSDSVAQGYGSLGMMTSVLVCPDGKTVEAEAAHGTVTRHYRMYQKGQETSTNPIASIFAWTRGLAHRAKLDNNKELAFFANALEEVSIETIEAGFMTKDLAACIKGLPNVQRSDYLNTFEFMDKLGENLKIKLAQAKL
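IDH1-R132H (0.5 ug/mL dispensed) in pH 7.5 Tris buffer was preincubated 30 min with compound, then given a substrate mix of 0.016 mM NADPH and 2 mM alpha-KG for 80 min at room temperature; remaining NADPH was read by diaphorase/resazurin fluorescence.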
HttQ103 aggreg: qHTS Multiplex Assay to Identify Dual Action Probes in a Cell Model of Huntington: Aggregate Formation (GFP); AID 1688, 2009; Potency, µM (top dose mostly 46.1 µM), inactives show at the highest dose activity change, negative = inhibition, most hits filed as inhibitors; PC12 HttQ103-GFP aggregates, Acumen cytometry, 40 h; 220,000 tested, 1.1% active; further: on the % scale 0 is the no-effect control and ±100 the full control effect; nearly all actives have a fitted effect of over 60% in size
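Aggregates are detected as GFP objects 1–25 µm with signal 6 STDEV over background in lysates of induced PC12 cells. These carry Huntingtin exon 1 with 103 glutamines fused to GFP under an ecdysone promoter; compounds titrated.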
The depositor's hits bear a star; u = inconclusive; x = not tested or not shown; [ ] = dose if it differs, or a comment. The call rests on the fitted dose curve; in most records, active means well fitted curve in the direction sought with a large enough effect; inconclusive means small, poorly fitted or top-dose-only effect, or another doubt; inactive means no such curve, though single readings can be large; an effect the other way counts as inactive or inconclusive. Potency means the concentration at half of the fitted maximal effect.

SMILES	NPSR antagonist	HTT cytoprotect	AT treatment	mIDH1 inhibitor	HttQ103 aggreg
c1ccc2sc(SCN(C3CCCCC3)C3CCCCC3)nc2c1	x	0.6%[10 µM]	x	x	x
COc1ccc(C2C(=O)N(C3CCC(C)CC3)CC(=O)N2CCc2ccccc2)cc1OC (configuration not stated)	x	x	x	-3.6%	x
Cc1ccc(CN2CCc3c(OCc4ccc(F)cc4)cccc3C2=O)cc1	-35.4%	29.9%[10 µM]	4.7%	9.4%	u
Cc1ccccc1-c1nc(Nc2ccncc2)c2ccccc2n1	x	-38.9%	x	x	x
O=C(/C(=C/c1ccc(Cl)cc1)c1nc2ccccc2[nH]1)c1cccs1	2µM*	-110.0%	3.55µM*	-6.9%	5.01µM*
O=C(Sc1cccc2cccnc12)c1ccccc1Br	x	x	-4.4%	x	x
COc1ccc(N2CCN(C(=O)CSc3nnc(-c4cc5ccccc5cc4O)n3C)CC2)cc1	-22.8%[46.1 µM]	-19.5%	1.0%	7.8%	12.6µM*
CCCCn1c(/C=N/Nc2nc3ccccc3[nH]2)nc2ccccc21	12.6µM*	6.5%[10 µM]	1.8%	0.5%	u
CN(C)S(=O)(=O)c1nc(Cl)c2[nH]cnc2n1	x	3.4%[10 µM]	x	x	x
Cc1cccc(NC(=O)Cn2c(=O)n(CCCCCC(=O)NCc3ccc4c(c3)OCO4)c(=O)c3sccc32)c1	x	x	x	-13.9%	x
O=C(N/N=C/c1ccccc1O)C1(O)c2ccccc2-c2ccccc21	-1.6%	31.9%[1.9 µM]	-5.8%	-7.1%	10µM*
CN(C)CN1C(=O)S/C(=C2/C(=O)N(CN(C)C)c3ccccc32)C1=O	x	7.3%[10 µM]	x	x	x
C=C(C(=O)Oc1ccccc1C(C)(C)C)c1ccccc1	x	x	35.5µM*	x	x
C1CCC[C@H]2CCCN3CC[C@H](CCCCCC[C@@H]4CCCN5CC[C@H](CC1)OC45)OC23	x	-4.5%	x	x	x
COC(=O)c1c(C)n(-c2ccc(OC)cc2)c2ccc(O)cc12	-11.4%[46.1 µM]	-15.3%	5.0%	4.8%	11.2µM*
Cc1nn(Cc2ccc(Cl)c(Cl)c2)c(C)c1NC(=O)c1cc(CC(C)C)on1	u	15.0%	12.4%	9.9%	10µM*
O=C(C#Cc1cccc([N+](=O)[O-])c1)c1ccccc1	3.16µM*	-113.5%	6.6%	x	u
O=C1CN(C(=O)Cn2ncc(Cl)c(Cl)c2=O)c2ccccc2N1	-32.4%	-159.3%	-2.4%	11.5%	11.2µM*
Nc1ncn([C@@H]2O[C@H](CO)[C@@H](O)[C@H]2O)c(=O)n1	-5.3%[46.1 µM]	-111.4%	-15.8%	14.4%	12.6µM*
COc1ccc2c(c1)c1ncn(Cc3ccc(F)cc3)c(=O)c1n2C	-11.8%	7.1%[10 µM]	-8.8%	5.0%	-0.4%[9.22 µM]
CCOc1cc(N2CCOCC2)c(OCC)cc1NC(=O)CC12CC3CC(CC(C3)C1)C2	10µM*	6.0%	0.2%	-2.9%	-0.9%
Cn1c(SCC(=O)Nc2ccc3c(c2)OCCO3)nnc1-c1ccccn1	-3.5%[46.1 µM]	-1.8%	3.3%	0.0%	-18.1%
CCc1nnc(NC(=O)CSc2nc(-c3ccccc3)cc(-c3ccc(OC)cc3)c2C#N)s1	7.94µM*	21.6%[10 µM]	5.2%	0.1%	2.9%
Cc1ccc(C)c(NC(=O)CN(C)C(=O)CCN2C(=O)c3ccccc3C2=O)c1	-6.4%[46.1 µM]	-79.8%	0.5%	-4.9%	14.1µM*
CCCCc1nc2c(c3c1C[C@H](C)OC3)CN(S(=O)(=O)c1ccc(NC(C)=O)cc1)CC2	x	-5.8%[10 µM]	x	x	x
SMILES	NPSR antagonist	HTT cytoprotect	AT treatment	mIDH1 inhibitor	HttQ103 aggreg
COc1ccc(/C=N/NC(=O)CSc2nnc(C)n2-c2ccccc2)c(OC)c1OC	-8.2%[46.1 µM]	3.9%	1.4%	9.6%	-12.1%
C=CCN1c2ccccc2[C@]23C[C@@H](C(=O)OC)N(S(=O)(=O)c4cccs4)C2=NC(C(=O)OC)=C(C(=O)OC)[C@H]13	x	-23.0%[10 µM]	x	x	x
O=[N+]([O-])c1ccc(Nc2nc3ccccc3s2)cc1	x	-2.5%[10 µM]	x	x	x
O=C1/C(=C/c2ccc([N+](=O)[O-])cc2)C=C(c2ccccc2)N1c1ccccc1	-19.5%[46.1 µM]	-11.6%	-0.5%	12.1%	16.9%
OC(COc1ccc(F)cc1Cl)CN1CCC(Cc2ccccc2)CC1 (configuration not stated)	x	x	3.55µM*	22.1%	x
CC(=O)N(C)C1=C(N2CCOCC2)C(=O)c2ccccc2C1=O	8.3%[46.1 µM]	-122.4%	2.0%	10.4%	25.1µM*
CCCCn1c(/C=C/c2ccco2)nc2ccccc21	-23.1%[46.1 µM]	-13.0%[10 µM]	5.6%	7.4%	-12.3%
COc1ccc(C2=NN(c3ccc(C(=O)O)cc3)C(c3ccc(OC)c(OC)c3)C2)cc1 (configuration not stated)	x	x	28.2µM*	4.4%	x
C(=N\Nc1nc2ccccc2[nH]1)/c1ccccn1	10µM*	-198.6%	6.3%	25.7%	7.08µM*
Cc1cccc(C(=O)N2CCN(c3ccc(C(F)(F)F)cn3)CC2)c1C	-10.8%[46.1 µM]	-3.4%	-5.4%	-0.3%	15.8µM*
CN1C(=O)C2(c3ccccc31)C1CCCC=C1C(C#N)=C(N)C2(C#N)C#N (configuration not stated)	u	20µM*	x	-5.7%	x
Cc1ccc(N/C=C(/C#N)c2ccsc2)cc1	-20.6%[46.1 µM]	-4.8%	x	0.9%	2.3%
FC(F)(F)c1cccc(-c2nc3nc(Cl)c(Cl)nc3[nH]2)c1	6.31µM*	-15.7%[10 µM]	8.5%	39.3%	u
C[C@H]1[C@H](C)CC[C@@]2(C(=O)O)CC[C@]3(C)C(=CC[C@@H]4[C@@]5(C)CC[C@H](O)C(C)(C)[C@@H]5CC[C@@]43C)[C@@H]12	x	6.4%	x	x	x
C=C(C)Cn1c(SCC(=O)N/N=C/c2ccccc2OCC(=O)O)nnc1-c1ccc(Br)cc1	-19.0%	-16.1%[10 µM]	39.8µM*	4.4%	13.1%[9.22 µM]
CN1C[C@@H](O)[C@@H](O)[C@@H](O)[C@@H]1CO	x	8.1%[1.9 µM]	x	x	x
CC1(C)CC(N2CCN(c3ccccc3)CC2)=CC(=[N+]2CCCC2)C1	-3.9%[46.1 µM]	-36.3%[10 µM]	1.6%	2.2%	3.98µM*
COc1ccc2cc3c(N)nn(C(=O)c4ccc(Cl)c([N+](=O)[O-])c4)c3nc2c1	-13.5%	18.8%[10 µM]	-8.7%	6.3%	2.82µM*
